Targets with a hit are over-represented here; the source holds about 7,900 in all. About 0.6% of all pairs of compound and target were hits.
Assays:
Experiment in all cases: log2 fold change, soluble protein after heating vs DMSO (PISA); higher = thermal stabilisation; K562 cells, 10 uM, 30 min; active = over 0.2 and 3.5 SD of the protein, either way, in both replicates (recomputed)
[1] = compound: CC1=C(C=C(C=C1)NC(=O)C2=CC(=CC=C2)C(C)(C)C#N)NC3=CC4=C(C=C3)N=CN(C4=O)C
In short: (§1)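 K562 cells at 2×10^6 cells/mL were treated for 30 min with 10 μM compound, and aliquots were heated for 3 min over 48°C-58°C before pooling. Extraction used PBS with 0.5% NP-40 at 4°C, and soluble protein was the supernatant after 21,000xg for 90 min, measured by TMTpro 16plex LC-MS/MS with channel sums equalised. Thermal stability values, relative to control samples and from duplicates, are log2 fold changes.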

[2] = compound: CC1=C(C=C(C=C1)NC(=O)C2=CC(=CC=C2)N(C)C)NC(=O)C3=CC=C(C=C3)O
In short: as §1

[3] = compound: CC1=CC=C(C=C1)SC2=C3C=C(SC3=CN=C2)C(=O)N
In short: as §1

[4] = compound: CC1=NC(=CC=C1)C2=C(N=C(N2)C(C)(C)C)C3=CC4=NC=CN=C4C=C3
In short: as §1

Nexturastat A = compound: CCCCN(Cc1ccc(C(=O)NO)cc1)C(=O)Nc1ccccc1 [Nexturastat A]
In short: as §1

vemurafenib = compound: CCCS(=O)(=O)Nc1ccc(F)c(C(=O)c2c[nH]c3ncc(-c4ccc(Cl)cc4)cc23)c1F [vemurafenib]
In short: as §1

[5] = compound: CCCS(=O)(=O)Nc1ccc(F)c(C(=O)c2c[nH]c3ncc(Cl)cc23)c1F
In short: as §1

[6] = compound: CCCc1cc(C)[nH]c(=O)c1CNC(=O)c1cc(-c2ccnc(N3CCN(C)CC3)c2)cc2c1cnn2C(C)C
In short: as §1

givinostat = compound: CCN(CC)Cc1ccc2cc(COC(=O)Nc3ccc(C(=O)NO)cc3)ccc2c1 [givinostat]
In short: as §1

barasertib = compound: CCN(CCCOc1ccc2c(Nc3cc(CC(=O)Nc4cccc(F)c4)[nH]n3)ncnc2c1)CCOP(=O)(O)O [barasertib]
In short: as §1

Measured: log2 fold change

L2HGDH (UniProt Q9H9P8)
Chain of UniProt Q9H9P8 (Q9H9P8 whole entry, looked up): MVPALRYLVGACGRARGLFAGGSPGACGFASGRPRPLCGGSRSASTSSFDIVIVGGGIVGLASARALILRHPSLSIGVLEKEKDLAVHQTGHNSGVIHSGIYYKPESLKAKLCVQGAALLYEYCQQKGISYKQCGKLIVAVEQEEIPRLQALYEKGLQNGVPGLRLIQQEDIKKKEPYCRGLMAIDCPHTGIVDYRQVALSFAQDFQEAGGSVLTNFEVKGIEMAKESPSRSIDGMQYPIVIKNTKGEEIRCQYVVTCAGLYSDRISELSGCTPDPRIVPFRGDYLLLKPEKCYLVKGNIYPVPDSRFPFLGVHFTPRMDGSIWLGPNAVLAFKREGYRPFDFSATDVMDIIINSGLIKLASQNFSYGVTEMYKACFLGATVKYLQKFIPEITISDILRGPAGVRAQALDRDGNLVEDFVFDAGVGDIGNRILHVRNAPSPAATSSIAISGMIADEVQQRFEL
inactive: [1] 0.03 | [2] 0.009 | [3] 0.021 | [4] -0.046 | Nexturastat A -0.102 | vemurafenib 0.015 | [5] -0.042 | [6] -0.081 | givinostat -0.016 | barasertib 0.011

ILK (UniProt Q13418)
inactive: [1] -0.179 | [2] -0.053 | [3] 0.025 | [4] -0.208 | Nexturastat A 0.135 | vemurafenib -0.075 | [5] -0.005 | [6] -0.031 | givinostat 0.041 | barasertib 0.019

KLC2 (UniProt Q9H0B6)
inactive: [1] 0.025 | [2] -0.055 | [3] 0.021 | [4] 0.015 | Nexturastat A 0.001 | vemurafenib 0.012 | [5] 0.096 | [6] 0.001 | givinostat 0.044 | barasertib 0.006

METAP1D (UniProt Q6UB28)
Chain of UniProt Q6UB28 (Q6UB28 whole entry, looked up): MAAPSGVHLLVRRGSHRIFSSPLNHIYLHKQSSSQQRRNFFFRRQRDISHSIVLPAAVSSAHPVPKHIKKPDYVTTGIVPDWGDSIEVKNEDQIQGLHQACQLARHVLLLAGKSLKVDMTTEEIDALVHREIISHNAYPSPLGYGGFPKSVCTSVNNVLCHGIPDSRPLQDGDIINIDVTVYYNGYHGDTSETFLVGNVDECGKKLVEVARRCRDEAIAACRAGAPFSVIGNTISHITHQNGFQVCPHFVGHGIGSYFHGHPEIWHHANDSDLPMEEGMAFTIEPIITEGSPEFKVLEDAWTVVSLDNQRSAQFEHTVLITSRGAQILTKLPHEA
inactive: [1] -0.022 | [2] 0.009 | [3] 0.047 | [4] -0.09 | Nexturastat A -0.087 | vemurafenib -0.032 | [5] -0.053 | [6] 0.056 | givinostat -0.054 | barasertib -0.074

MAP4 (UniProt E7EVA0)
inactive: [1] 0 | [2] 0.008 | [3] -0.03 | [4] -0.061 | Nexturastat A 0.161 | vemurafenib -0.046 | [5] -0.002 | [6] 0.024 | givinostat 0.091 | barasertib 0.061

MIEF1 (UniProt L0R8F8)
inactive: [1] -0.007 | [2] 0.003 | [3] 0.019 | [4] -0.026 | Nexturastat A 0.092 | vemurafenib 0.079 | [5] 0.102 | [6] -0.001 | givinostat 0.006 | barasertib 0.003

MED1 (UniProt Q15648)
inactive: [1] -0.043 | [2] 0.084 | [3] -0.067 | [4] -0.06 | Nexturastat A 0.079 | vemurafenib -0.028 | [5] -0.034 | [6] -0.006 | givinostat 0.001 | barasertib -0.023

MAPRE3 (UniProt Q9UPY8)
inactive: [1] 0 | [2] -0.002 | [3] -0.021 | [4] 0.074 | Nexturastat A -0.07 | vemurafenib 0.041 | [5] 0.06 | [6] 0.136 | givinostat -0.037 | barasertib 0.027

MCU (UniProt Q8NE86)
inactive: [1] 0 | [2] 0.051 | [3] 0.094 | [4] 0.002 | Nexturastat A 0.002 | vemurafenib 0.026 | [5] 0.022 | [6] -0.075 | givinostat 0.013 | barasertib 0.014

LUZP1 (UniProt Q86V48)
Chain of UniProt Q86V48 (Q86V48 whole entry, looked up): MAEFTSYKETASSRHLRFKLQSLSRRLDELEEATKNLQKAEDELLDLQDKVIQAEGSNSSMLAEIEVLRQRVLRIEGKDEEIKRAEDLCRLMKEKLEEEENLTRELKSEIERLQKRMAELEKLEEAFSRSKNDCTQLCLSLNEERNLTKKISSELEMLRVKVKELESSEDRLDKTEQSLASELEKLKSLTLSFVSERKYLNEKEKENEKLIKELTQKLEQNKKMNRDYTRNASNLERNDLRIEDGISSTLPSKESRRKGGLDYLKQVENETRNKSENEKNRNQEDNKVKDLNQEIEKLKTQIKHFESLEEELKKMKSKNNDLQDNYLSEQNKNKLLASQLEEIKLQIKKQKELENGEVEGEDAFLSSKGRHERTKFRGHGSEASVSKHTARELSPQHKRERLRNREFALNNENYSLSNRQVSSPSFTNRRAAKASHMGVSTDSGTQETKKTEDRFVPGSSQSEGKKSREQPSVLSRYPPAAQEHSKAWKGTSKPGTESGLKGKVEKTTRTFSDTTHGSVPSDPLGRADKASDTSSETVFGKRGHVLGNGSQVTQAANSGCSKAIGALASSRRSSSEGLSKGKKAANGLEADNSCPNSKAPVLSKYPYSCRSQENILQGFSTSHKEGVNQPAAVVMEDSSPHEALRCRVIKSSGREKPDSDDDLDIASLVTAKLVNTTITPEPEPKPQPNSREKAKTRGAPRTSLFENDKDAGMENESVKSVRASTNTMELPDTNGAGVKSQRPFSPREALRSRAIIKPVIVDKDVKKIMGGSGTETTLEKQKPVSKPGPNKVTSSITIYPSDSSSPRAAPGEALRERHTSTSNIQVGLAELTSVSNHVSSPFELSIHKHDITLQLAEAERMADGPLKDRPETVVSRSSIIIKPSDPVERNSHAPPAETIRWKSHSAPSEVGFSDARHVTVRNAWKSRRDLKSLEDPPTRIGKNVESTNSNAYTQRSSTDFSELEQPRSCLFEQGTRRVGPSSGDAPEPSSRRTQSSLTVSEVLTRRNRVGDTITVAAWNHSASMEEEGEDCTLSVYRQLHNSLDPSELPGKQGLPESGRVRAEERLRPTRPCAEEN
inactive: [1] -0.128 | [2] 0.136 | [3] -0.005 | [4] -0.182 | Nexturastat A 0.184 | vemurafenib 0.05 | [5] -0.091 | [6] -0.029 | givinostat 0.031 | barasertib -0.062

MAPK9 (UniProt P45984)
inactive: [1] 0 | [2] -0.011 | [3] -0.078 | [4] 0.044 | Nexturastat A -0.057 | vemurafenib -0.005 | [5] -0.07 | [6] 0.034 | givinostat 0.038 | barasertib -0.022

MAN2B2 (UniProt Q9Y2E5)
Chain of UniProt Q9Y2E5 (Q9Y2E5 whole entry, looked up): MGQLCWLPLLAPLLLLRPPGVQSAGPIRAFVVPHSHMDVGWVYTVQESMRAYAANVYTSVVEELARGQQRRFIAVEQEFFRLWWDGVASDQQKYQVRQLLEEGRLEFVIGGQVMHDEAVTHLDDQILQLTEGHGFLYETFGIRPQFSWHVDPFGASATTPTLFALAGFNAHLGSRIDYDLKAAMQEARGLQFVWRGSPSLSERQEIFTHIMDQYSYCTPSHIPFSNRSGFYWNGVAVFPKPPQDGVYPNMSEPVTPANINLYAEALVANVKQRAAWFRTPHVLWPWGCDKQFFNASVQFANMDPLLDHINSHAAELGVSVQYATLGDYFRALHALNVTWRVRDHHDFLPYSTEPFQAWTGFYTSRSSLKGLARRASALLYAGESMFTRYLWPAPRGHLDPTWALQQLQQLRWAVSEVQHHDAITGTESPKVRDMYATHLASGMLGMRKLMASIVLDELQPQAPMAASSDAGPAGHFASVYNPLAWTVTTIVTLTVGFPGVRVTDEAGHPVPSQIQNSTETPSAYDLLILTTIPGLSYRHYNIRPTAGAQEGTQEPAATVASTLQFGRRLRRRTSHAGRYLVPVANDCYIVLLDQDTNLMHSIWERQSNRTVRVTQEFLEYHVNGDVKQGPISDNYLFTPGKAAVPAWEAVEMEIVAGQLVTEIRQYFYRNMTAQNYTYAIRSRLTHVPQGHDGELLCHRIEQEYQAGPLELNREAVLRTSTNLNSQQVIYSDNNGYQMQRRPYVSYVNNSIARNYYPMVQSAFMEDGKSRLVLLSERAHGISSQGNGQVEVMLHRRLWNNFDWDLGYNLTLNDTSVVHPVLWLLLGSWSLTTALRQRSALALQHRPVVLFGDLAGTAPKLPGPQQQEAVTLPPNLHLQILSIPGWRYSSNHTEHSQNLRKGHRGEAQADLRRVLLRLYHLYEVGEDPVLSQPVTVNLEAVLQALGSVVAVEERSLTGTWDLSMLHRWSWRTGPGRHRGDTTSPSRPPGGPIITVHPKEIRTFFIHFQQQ
inactive: [1] 0.017 | [2] 0.049 | [3] 0.033 | [4] -0.056 | Nexturastat A -0.062 | vemurafenib -0.105 | [5] -0.17 | [6] 0.139 | givinostat 0.014 | barasertib 0.041

LBR (UniProt Q14739)
inactive: [1] 0.045 | [2] -0.035 | [3] -0.002 | [4] 0.045 | Nexturastat A -0.108 | vemurafenib 0.063 | [5] 0.05 | [6] -0.009 | givinostat 0.125 | barasertib 0.024

LIMA1 isoform 4 (UniProt Q9UHB6)
inactive: [1] -0.082 | [2] 0.133 | [3] -0.014 | [4] 0.033 | Nexturastat A 0.004 | vemurafenib 0.061 | [5] 0.011 | [6] -0.033 | givinostat 0.032 | barasertib -0.025

KNTC1 (UniProt P50748)
inactive: [1] -0.027 | [2] -0.003 | [3] -0.021 | [4] 0.026 | Nexturastat A 0.034 | vemurafenib 0.042 | [5] 0.036 | [6] 0.092 | givinostat 0.082 | barasertib 0.035

LTO1 (UniProt Q8WV07)
Chain of UniProt Q8WV07 (Q8WV07 whole entry, looked up): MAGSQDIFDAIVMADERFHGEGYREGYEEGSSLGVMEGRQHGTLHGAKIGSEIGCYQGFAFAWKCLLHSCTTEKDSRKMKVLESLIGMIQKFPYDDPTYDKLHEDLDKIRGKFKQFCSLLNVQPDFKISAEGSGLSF
inactive: [1] 0.021 | [2] -0.042 | [3] -0.021 | [4] -0.009 | Nexturastat A 0.245 | vemurafenib 0.101 | [5] 0.027 | [6] 0 | givinostat -0.121 | barasertib -0.04

ITPRIP (UniProt Q8IWB1)
Chain of UniProt Q8IWB1 (Q8IWB1 whole entry, looked up): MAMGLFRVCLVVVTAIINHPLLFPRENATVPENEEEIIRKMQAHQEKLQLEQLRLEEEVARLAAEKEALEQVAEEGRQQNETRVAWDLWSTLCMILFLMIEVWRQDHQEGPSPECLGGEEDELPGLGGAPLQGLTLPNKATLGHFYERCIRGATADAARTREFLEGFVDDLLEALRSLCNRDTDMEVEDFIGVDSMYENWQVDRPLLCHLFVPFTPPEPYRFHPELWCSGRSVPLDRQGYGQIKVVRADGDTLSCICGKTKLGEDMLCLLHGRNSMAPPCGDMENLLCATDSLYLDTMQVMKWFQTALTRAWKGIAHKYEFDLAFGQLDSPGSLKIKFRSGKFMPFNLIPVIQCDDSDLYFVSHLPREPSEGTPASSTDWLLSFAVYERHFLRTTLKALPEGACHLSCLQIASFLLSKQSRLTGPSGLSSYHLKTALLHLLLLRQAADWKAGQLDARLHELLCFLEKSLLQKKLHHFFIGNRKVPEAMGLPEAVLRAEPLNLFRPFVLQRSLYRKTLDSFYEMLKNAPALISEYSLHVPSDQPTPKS
inactive: [1] -0.044 | [2] 0.007 | [3] -0.01 | [4] 0.081 | Nexturastat A 0.005 | vemurafenib 0.02 | [5] 0.061 | [6] -0.099 | givinostat 0.007 | barasertib 0.023

MCL1 (UniProt Q07820)
inactive: [1] -0.022 | [2] -0.047 | [3] 0.048 | [4] 0.048 | Nexturastat A 0.08 | vemurafenib -0.057 | [5] -0.164 | [6] 0.084 | givinostat 0.075 | barasertib -0.027

KHDRBS1 (UniProt Q07666)
inactive: [1] 0.086 | [2] -0.006 | [3] -0.082 | [4] 0.111 | Nexturastat A 0.077 | vemurafenib 0.075 | [5] -0.068 | [6] 0.034 | givinostat 0.005 | barasertib -0.106

MAP1LC3B2 (UniProt A6NCE7)
inactive: [1] 0.021 | [2] -0.034 | [3] -0.029 | [4] 0.04 | Nexturastat A -0.028 | vemurafenib 0.088 | [5] 0.01 | [6] 0.041 | givinostat 0.038 | barasertib 0

LARP1 (UniProt Q6PKG0)
inactive: [1] 0.01 | [2] 0.032 | [3] -0.035 | [4] 0.029 | Nexturastat A 0.142 | vemurafenib -0.033 | [5] -0.03 | [6] 0.046 | givinostat 0.012 | barasertib -0.006

MAST4 (UniProt O15021)
inactive: [1] 0.003 | [2] -0.246 | [3] 0.061 | [4] 0.044 | Nexturastat A -0.08 | vemurafenib 0.021 | [5] 0.055 | [6] 0.072 | givinostat -0.024 | barasertib 0.028

LARP7 isoform 3 (UniProt Q4G0J3)
inactive: [1] -0.011 | [2] 0.054 | [3] -0.03 | [4] -0.053 | Nexturastat A 0.016 | vemurafenib 0.027 | [5] 0.045 | [6] 0.004 | givinostat -0.03 | barasertib 0

LONP2 (UniProt Q86WA8)
inactive: [1] 0.173 | [2] -0.119 | [3] 0.08 | [4] 0.009 | Nexturastat A -0.083 | vemurafenib 0.128 | [5] -0.137 | [6] 0.013 | givinostat -0.05 | barasertib -0.056

MED16 (UniProt Q9Y2X0)
inactive: [1] -0.025 | [2] -0.044 | [3] -0.046 | [4] 0.036 | Nexturastat A 0.162 | vemurafenib -0.017 | [5] 0.046 | [6] 0.014 | givinostat 0.076 | barasertib -0.03

KEAP1 (UniProt Q14145)
Chain of UniProt Q14145 (Q14145 whole entry, looked up): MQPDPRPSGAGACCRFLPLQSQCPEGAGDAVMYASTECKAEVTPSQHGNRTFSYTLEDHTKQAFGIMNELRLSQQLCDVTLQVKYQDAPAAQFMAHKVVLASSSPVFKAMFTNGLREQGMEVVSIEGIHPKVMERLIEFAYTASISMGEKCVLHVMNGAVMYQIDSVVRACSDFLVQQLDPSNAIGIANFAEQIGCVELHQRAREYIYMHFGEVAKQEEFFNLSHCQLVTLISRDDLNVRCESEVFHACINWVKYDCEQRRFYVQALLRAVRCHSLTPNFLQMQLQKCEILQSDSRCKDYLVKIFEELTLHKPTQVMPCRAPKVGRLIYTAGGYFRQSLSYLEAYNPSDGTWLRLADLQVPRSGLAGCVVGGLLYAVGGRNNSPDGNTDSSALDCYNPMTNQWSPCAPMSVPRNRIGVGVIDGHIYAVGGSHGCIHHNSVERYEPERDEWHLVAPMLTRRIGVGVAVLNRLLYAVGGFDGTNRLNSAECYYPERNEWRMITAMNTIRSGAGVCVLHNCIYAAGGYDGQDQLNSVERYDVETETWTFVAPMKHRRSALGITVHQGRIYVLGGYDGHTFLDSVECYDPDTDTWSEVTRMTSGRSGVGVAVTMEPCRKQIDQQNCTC
inactive: [1] -0.024 | [2] 0.032 | [3] 0.005 | [4] -0.009 | Nexturastat A 0.038 | vemurafenib 0.054 | [5] 0.101 | [6] 0.004 | givinostat 0.034 | barasertib 0.082

ME2 (UniProt P23368)
Chain of UniProt P23368 (P23368 whole entry, looked up): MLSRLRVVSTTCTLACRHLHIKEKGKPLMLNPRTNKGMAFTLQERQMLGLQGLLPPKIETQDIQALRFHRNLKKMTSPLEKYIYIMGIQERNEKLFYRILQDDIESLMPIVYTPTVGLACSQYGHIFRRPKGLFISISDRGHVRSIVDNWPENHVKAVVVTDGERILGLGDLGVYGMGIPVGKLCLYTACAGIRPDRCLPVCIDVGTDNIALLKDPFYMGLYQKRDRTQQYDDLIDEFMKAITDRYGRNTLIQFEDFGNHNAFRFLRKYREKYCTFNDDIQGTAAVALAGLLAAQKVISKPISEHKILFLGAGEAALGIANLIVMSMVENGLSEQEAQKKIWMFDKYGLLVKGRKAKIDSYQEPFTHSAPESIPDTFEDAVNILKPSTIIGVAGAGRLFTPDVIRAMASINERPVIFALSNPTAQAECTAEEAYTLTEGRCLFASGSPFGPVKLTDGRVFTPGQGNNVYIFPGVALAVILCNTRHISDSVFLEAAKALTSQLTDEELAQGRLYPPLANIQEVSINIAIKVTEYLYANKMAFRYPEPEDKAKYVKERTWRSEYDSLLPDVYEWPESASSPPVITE
inactive: [1] -0.01 | [2] -0.057 | [3] -0.044 | [4] -0.017 | Nexturastat A 0.015 | vemurafenib 0.011 | [5] 0.002 | [6] 0.022 | givinostat 0.027 | barasertib 0.018

MAPK12 (UniProt P53778)
inactive: [1] -0.043 | [2] 0.017 | [3] -0.022 | [4] 0.09 | Nexturastat A -0.112 | vemurafenib 0.019 | [5] 0.104 | [6] 0.016 | givinostat -0.058 | barasertib -0.031
